Screening data as filed in PubChem.
Tau fluor cs – Counterscreen qHTS for Inhibitors of Tau Fibril Formation, Fluorescence Polarization; AID 1463, 2008; 280,000 compounds, 0.93% hits; tau K18 P301L Alexa594 fluorescence, heparin fibrillization; Potency, µM (top dose mostly 57.7 µM); note: nearly all actives have a fitted effect of over 55% in size
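Human K18 P301L tau (15 uM unlabeled plus 0.24 uM Alexa 594-labeled, final) in 100 mM sodium acetate pH 7 was mixed with compound and 20 uM heparin and incubated 6 hr at 37 C.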
Tau fibril ThT – qHTS for Inhibitors of Tau Fibril Formation, Thioflavin T Binding; Microtubule-associated protein tau (Homo sapiens), P10636; recombinant tau K18 P301L (four-repeat tau fragment), heparin-induced fibrillization, ThT fluorescence; Potency, µM (series often up to 57.4 µM), actives largely listed as inhibitors; 270,000 compounds, 2.1% hits; note: nearly all actives have a fitted effect of over 55% in size
Target sequence (P10636 561-689 P618L limits assumed): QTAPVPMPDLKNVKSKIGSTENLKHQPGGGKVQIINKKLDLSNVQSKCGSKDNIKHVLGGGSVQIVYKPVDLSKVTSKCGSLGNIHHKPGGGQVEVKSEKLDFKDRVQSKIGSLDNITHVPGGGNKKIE
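K18 P301L tau (15 uM + 0.24 uM Alexa 594-tagged), heparin 20 uM, NaOAc pH 7, 6 h 37 C; ThT 30 uM, 1 h RT, ex 450/em 510 nm.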
Tau fibril FP – qHTS for Inhibitors of Tau Fibril Formation, Fluorescence Polarization | K18 P301L tau heparin fibrillization, Alexa594 FP, 6 h | Microtubule-associated protein tau (Homo sapiens), P10636 | Potency, µM (series often up to 57.7 µM), actives largely listed as inhibitors | AID 1468, 2008 | 280,000 compounds, 0.39% hits; note: nearly all actives have a fitted effect of over 55% in size
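K18 P301L tau (15 uM unlabeled/0.24 uM Alexa 594-labeled, final) + compound + heparin 20 uM final; 100 mM NaOAc pH 7; 6 hr 37 C; ThT 30 uM final added, 1 hr RT; FP ex 555/em 632 nm.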
KinaseGlo FLuc – Counterscreen for Luciferase (Kinase-Glo TM) Inhibition. 200,000 compounds, 0.28% hits. Potency, µM (series often up to 38.3 µM), most hits filed as inhibitors. Kinase-Glo luciferase, ATP luminescence, 8 min; note: nearly all actives have a fitted effect of over 60% in size
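Inhibition of Kinase-Glo luciferase light generation was assessed at 10 uM ATP in pH 7.2 imidazole buffer, with luminescence measured after eight minutes at ambient temperature.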
NPSR antagonist – qHTS Assay for Antagonists of the Neuropeptide S Receptor: cAMP Signal Transduction | AID 1461, 2008 | 220,000 compounds, 1% hits | Q6W5P4 | Potency, µM (highest dose often 38.3 µM), hits mostly inhibitors | CHO-NPSR cells, cAMP TR-FRET, antagonist mode; note: nearly all actives have a fitted effect of over 50% in size
Target sequence (Q6W5P4 whole entry, looked up): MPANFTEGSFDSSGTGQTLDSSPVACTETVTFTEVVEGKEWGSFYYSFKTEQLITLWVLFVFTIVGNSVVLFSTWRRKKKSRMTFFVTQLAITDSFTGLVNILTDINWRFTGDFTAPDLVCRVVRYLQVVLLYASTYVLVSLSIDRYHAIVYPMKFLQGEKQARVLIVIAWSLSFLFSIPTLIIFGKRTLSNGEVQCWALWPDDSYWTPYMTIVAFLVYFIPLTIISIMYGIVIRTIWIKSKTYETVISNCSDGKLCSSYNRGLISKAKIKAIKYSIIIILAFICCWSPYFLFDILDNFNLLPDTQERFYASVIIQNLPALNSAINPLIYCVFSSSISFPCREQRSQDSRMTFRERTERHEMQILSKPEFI
Of the large screens only hits and unclear results are named; the others gave an inactive call; [ ] = remark or other dose. Compounds with a hit are over-represented: about 3.3% of the library has one in this group of screens. Calls come from the whole dose curve; as a rule, active = well fitted curve in the direction sought with a large enough effect; inconclusive = small, poorly fitted or top-dose-only effect, or another doubt; inactive = no such curve, though single readings can be large; an effect the other way counts as inactive or inconclusive.

CCOc1ccc2nc(/N=C/c3c(C)[nH]n(-c4ccc(C)cc4)c3=O)sc2c1	Tau fibril ThT inconclusive, KinaseGlo FLuc 7.94µM
O=c1c2c3c(sc2ncn1/N=C/c1ccc([N+](=O)[O-])o1)CCCC3	Tau fluor cs inconclusive, Tau fibril ThT 20µM, NPSR antagonist inconclusive
COc1ccc(Cc2n[nH]c(=S)n(N)c2=O)cc1	none
CCNC(=S)N1CCN(c2ccc([N+](=O)[O-])cc2)CC1	Tau fibril ThT 5.62µM
Cc1ccc2oc(-c3cccc(NC(=S)NC(=O)c4cccs4)c3)nc2c1	Tau fluor cs inconclusive, Tau fibril ThT inconclusive
O=C(CCCC(=O)N1CCN(c2ccc([N+](=O)[O-])cc2)CC1)c1ccccc1	Tau fibril ThT 2.2µM
CN(C)c1ccc(CNC(=O)C2CCN(C(=O)c3ccc(-n4ccc5ccccc54)s3)CC2)cc1	none (no result: KinaseGlo FLuc, NPSR antagonist)
O=C(CCCCC(=O)N1CCN(c2ccccc2)CC1)N1CCN(c2ccccc2)CC1	Tau fibril ThT inconclusive, NPSR antagonist inconclusive
CCOc1cc(CNCCSc2nnnn2-c2ccccc2)cc(Cl)c1OC	none (no result: KinaseGlo FLuc, NPSR antagonist)
COC(=O)c1c(NC(=O)CCCOc2cccc(C)c2)sc2c1CCC2	Tau fibril ThT inconclusive (no result: KinaseGlo FLuc, NPSR antagonist)
COc1cccc(NC(=O)Cc2csc(COc3cccc(C)c3)n2)c1	Tau fibril ThT inconclusive (no result: KinaseGlo FLuc, NPSR antagonist)
CCc1cccc(N2C(=O)CSC23C(=O)N(Cc2ccccc2F)c2ccccc23)c1 (stereo unspecified)	none (no result: KinaseGlo FLuc, NPSR antagonist)
O=C(O)c1cc2c(cc1S(=O)(=O)O)[C@H]1[C@@H](C3[C@H]2[C@@]2(Cl)C(Cl)=C(Cl)C3(Cl)C2(Cl)Cl)[C@]2(Cl)C(Cl)=C(Cl)C1(Cl)C2(Cl)Cl (stereo partly specified)	none (no result: Tau fluor cs, Tau fibril ThT, Tau fibril FP, NPSR antagonist)
CCCCC(=O)Nc1cc(C)c(O)c(-c2nc3ncccc3o2)c1	none (no result: KinaseGlo FLuc, NPSR antagonist)
CCCCn1c(O)c(/C=C/C=C/C=Nc2ccccc2)sc1=S	Tau fibril ThT 3.2µM, Tau fibril FP inconclusive, KinaseGlo FLuc 8.9µM
CCN1C=C(Cc2ccc(F)cc2)C2=C(C1)C(c1ccc(F)cc1)C(C#N)=C(N)O2 (stereo unspecified)	Tau fibril ThT inconclusive, NPSR antagonist 10µM
Cc1cccnc1NC(=S)NC(=O)/C=C/c1ccco1	Tau fibril ThT 28µM, Tau fibril FP inconclusive
O=C1c2ccccc2C(=O)c2cc(S(=O)(=O)Nc3ccccc3)ccc21	Tau fluor cs 14.1µM[quencher], Tau fibril ThT 22.4µM, Tau fibril FP inconclusive
CCOC(=O)c1cccc(NS(=O)(=O)c2c(C)nc3sc(C)cn3c2=O)c1	none (no result: KinaseGlo FLuc, NPSR antagonist)
O=C(CCCc1ccccc1)N1CCN(c2ccc([N+](=O)[O-])cc2)CC1	Tau fibril ThT 2.2µM, NPSR antagonist inconclusive
CCOc1ccc2[nH]c3c(N4CCc5ccccc5C4)ncnc3c2c1	Tau fluor cs 14µM[quencher], Tau fibril ThT inconclusive, Tau fibril FP inconclusive, NPSR antagonist inconclusive (no result: KinaseGlo FLuc)
CCCCC/C=C\C/C=C\C/C=C\C/C=C\CCCCCC(=O)NC(C)C(=O)O (stereo unspecified)	none (no result: NPSR antagonist)
Cn1nc([N+](=O)[O-])c(C(C#N)c2nc3ccccc3n2C)c(Cl)c1=O (stereo unspecified)	Tau fluor cs inconclusive, Tau fibril ThT 16µM
Oc1ccc(/C=N/Nc2ccc(C(F)(F)F)cn2)cc1	Tau fluor cs 11µM[quencher], Tau fibril ThT inconclusive
C=CCN1C(=O)C(CC(=O)O)SC1=Nc1ccc(N=Nc2ccccc2)cc1 (stereo unspecified)	Tau fibril ThT 11.2µM (no result: KinaseGlo FLuc)
CCOc1ccccc1C(=O)Nc1cc(Cl)ccc1O	Tau fluor cs 18µM[quencher], Tau fibril ThT inconclusive, Tau fibril FP inconclusive
Oc1c(C(c2cccs2)N2CCN(c3ccccc3)CC2)ccc2cccnc12 (stereo unspecified)	Tau fibril ThT inconclusive, NPSR antagonist 15.8µM
NN/C(=C\[N+](=O)[O-])Nc1ccc(Cl)cc1	Tau fluor cs inconclusive, Tau fibril ThT 16µM
Cc1snc(SCC(=O)c2ccc([N+](=O)[O-])cc2)c1C#N	Tau fibril ThT 14µM, Tau fibril FP inconclusive
CCC/C=C(\CCC)C(NS(=O)(=O)c1cccs1)c1ccc(C(=O)OC)cc1 (stereo unspecified)	Tau fibril ThT inconclusive (no result: NPSR antagonist)
COc1cc(O)c(C(CCN2CCN(c3ccccc3)CC2)c2cc(OC)c(OC)c(OC)c2)c(OC)c1 (stereo unspecified)	Tau fluor cs inconclusive, Tau fibril ThT inconclusive, NPSR antagonist 5µM (no result: KinaseGlo FLuc)
O=C(Nc1ccc(Cc2ccncc2)cc1)c1cccc([N+](=O)[O-])c1	none
O=C1CCCC(=O)N1c1ccc(N2CCN(c3ccc([N+](=O)[O-])cc3)CC2)c([N+](=O)[O-])c1	Tau fibril ThT 3.98µM
COC(=O)N=Nc1c(O)[nH]c2ccc(Br)cc12	Tau fibril ThT inconclusive (no result: KinaseGlo FLuc)
CCN(CC)CCCNC(=O)c1ccc(Cc2nc3ccccc3[nH]2)cc1	none (no result: Tau fluor cs, Tau fibril ThT, Tau fibril FP, NPSR antagonist)
Fc1ccc2[nH]c3c(N4CCc5ccccc5C4)ncnc3c2c1	Tau fluor cs inconclusive (no result: KinaseGlo FLuc)
NC(=O)CC(NC(=O)c1ccccc1)c1ccc(NCC2CC2)c([N+](=O)[O-])c1 (stereo unspecified)	Tau fibril ThT inconclusive (no result: KinaseGlo FLuc)
COc1ncc2nc(C)c(=O)n(CCC#N)c2n1	none (no result: Tau fluor cs, Tau fibril ThT, Tau fibril FP, NPSR antagonist)
COc1ccccc1NC(=O)CSC1=Nc2ccccc2C2=NC(Cc3ccccc3)C(=O)N12 (stereo unspecified)	none (no result: KinaseGlo FLuc, NPSR antagonist)
CCOC(=O)c1c(C)n(OC)c2ccc3c(no[n+]3[O-])c12	none
COC(=O)C1=C(c2ccccc2)c2ccccc2S(=O)(=O)N1CC(=O)Nc1ccccc1Cl	none (no result: KinaseGlo FLuc, NPSR antagonist)
O=C1CCC/C(=N/Nc2ccc(Cl)cc2)C1	Tau fluor cs inconclusive, Tau fibril ThT 25µM, Tau fibril FP inconclusive
CC(=O)Nc1ccc(S(=O)(=O)N2CCc3nc(-c4ccccc4)c4c(c3C2)CO[C@@H](C)C4)cc1	none (no result: NPSR antagonist)
Cc1cc(SCC(=O)N/N=C/c2ccc(O)cc2O)c(C)cc1Br	Tau fluor cs 16µM[quencher], Tau fibril ThT inconclusive
CCOC(=O)CCCN	none (no result: Tau fluor cs, Tau fibril ThT, Tau fibril FP, NPSR antagonist)
CCC(=O)N1CCN(c2ccc(NC(=O)c3ccc([N+](=O)[O-])o3)cc2Cl)CC1	Tau fluor cs inconclusive, Tau fibril ThT 11µM, NPSR antagonist 5µM
CS(=O)(=O)c1nc(-c2ccccc2)cc(C(F)(F)F)n1	NPSR antagonist 10µM
CSc1ccccc1NC(=O)COc1ccc(Cl)cc1Cl	Tau fibril ThT inconclusive (no result: KinaseGlo FLuc)
Cc1ccccc1C(=O)Oc1ccc(Sc2ccc(O)cc2)cc1	Tau fluor cs 7.08µM[quencher], Tau fibril ThT inconclusive, Tau fibril FP 25.1µM
OC[C@@H]1O[C@@H](n2cnc3c(N[C@H]4CCC[C@@H]4O)ncnc32)[C@H](O)[C@H]1O	none (no result: NPSR antagonist)
CCN(CC)c1ccc(/C=C(\C#N)c2nc(-c3cccs3)c(NC(C)=O)s2)cc1	Tau fluor cs 6.3µM[quencher], Tau fibril ThT inconclusive, Tau fibril FP inconclusive (no result: KinaseGlo FLuc)
CCN(c1ccc(C)cc1)S(=O)(=O)c1nnc(NC(=O)C2CCCCC2)s1	Tau fibril ThT inconclusive (no result: KinaseGlo FLuc, NPSR antagonist)
COC(=O)c1c(NC(=O)C(Cl)Cl)sc2c1C(C(=O)OC)CC2 (stereo unspecified)	Tau fibril ThT inconclusive (no result: KinaseGlo FLuc)
